RGS4 inhibitor: blocks human RGS4-accelerated GTP hydrolysis. Potency, µM (highest dose often 114 µM), inactives show top-dose activity change, negative = inhibition, most hits filed as inhibitors. Transcreener GDP fluorescence polarization, RGS4-accelerated GTP hydrolysis. AID 504845. P49798. hit rate 0.039% among 390,000; note: potency is the fitted concentration of half-maximal effect; % is set by controls: 0 for no effect and ±100 for the full control effect; nearly all actives have a fitted effect of over 75% in size
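MLSMR compounds (23 nl, pin-transferred) preincubated 10 min at room temperature with a 500nM (2x) first reagent, then RGS4 at 900nM (2x) plus Transcreener GDP mix added; fluorescence polarization (620/688 nm) read before and after 90 min at 30 °C.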
Glioma ERSR ind: inducers of ER stress response in human glioma cells; U87-MG GRP78 promoter luciferase reporter, 16 h; hit rate 0.02% among 420,000; Potency, µM, without a hit: top-dose activation, most hits filed as activators; note: potency is the fitted concentration of half-maximal effect; series mostly up to about 76 µM; % of control where 0% means no effect; nearly all actives have a fitted effect of over 35% in size
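Stably transfected U87-MG glioma cells carrying a GRP78-based luciferase sensor; 16 h compound incubation. Luminescence end-point read 10 min after Bright-Glo addition at room temperature.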
TCR act: activators of T cell receptors | Potency, µM (top dose mostly 9.22 µM), inactives show at the highest dose activation of IL-2 secretion, most hits filed as activators | primary human leukocytes, anti-CD3, IL-2 HTRF, 48 h | 330,000 tested, under 10 active; note: % of control where 0% means no effect
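Using a-CD3 beads without co-stimulation, primary human leukocytes were exposed to compounds for 48 hr. An HTRF IL-2 kit measured the cytokine, with europium-to-d2 energy transfer producing emission at 665nm upon 320nm excitation.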
pAkt inh: inhibitors of Akt phosphorylation. Neuro2A IGF-stimulated pAkt S473 HTRF, 20 min; active compounds read low. activity change, % for hits at 50 µM. hit rate 0.32% among 360,000; in the data active = activity change below about -80%; inconclusive = mostly about -51% to -80%; note: % is set by controls: 0 for no effect and ±100 for the full control effect
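Neuro2A cells (4,500/well, DMEM with 0.5% FBS) were treated with compound at a single 50 µM final concentration, stimulated with 6 nM IGF for 20 min at 37 °C, and lysed. Phospho-Akt Ser473 was read by HTRF as 665/615 ratio ×10^4.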
LDHA block: blocks human lactate dehydrogenase A; activity change, % (values are at about 110 or 230 µM); P00338; AID 1347041; hit rate 0.15% among 480,000; purified LDHA, NADH/diaphorase-resazurin fluorescence; active compounds read low; in the data active = activity change below about -30%; inconclusive = mostly about -25% to -30%;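 note: plate controls were DMSO wells for no effect and wells without enzyme for full effect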
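Human LDH5 at 2 nM final in Tris HCl pH 7.4 with 0.06 mM NADH and 0.2 mM pyruvate, reacted 5 minutes at room temperature. Remaining NADH coupled via diaphorase/resazurin; resorufin fluorescence read at 0 and 20 minutes, normalized to enzyme-free and DMSO wells.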
TSHR antagonist: blocks TSH signaling through the human TSH receptor. AID 504810. P16473. hit rate 0.2% among 330,000. activity change, negative = inhibition, % at 11.5 µM. TSHR-expressing cells, TSH-stimulated cAMP HTRF, 2 h; active compounds read low;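 active = activity change below a set negative limit, meaning inhibition stronger than a set level, cut at about -70% in these data; inconclusive = activity change between two set negative limits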; note: % is set by controls: 0 for no effect and ±100 for the full control effect
Target sequence (P16473 whole entry, looked up): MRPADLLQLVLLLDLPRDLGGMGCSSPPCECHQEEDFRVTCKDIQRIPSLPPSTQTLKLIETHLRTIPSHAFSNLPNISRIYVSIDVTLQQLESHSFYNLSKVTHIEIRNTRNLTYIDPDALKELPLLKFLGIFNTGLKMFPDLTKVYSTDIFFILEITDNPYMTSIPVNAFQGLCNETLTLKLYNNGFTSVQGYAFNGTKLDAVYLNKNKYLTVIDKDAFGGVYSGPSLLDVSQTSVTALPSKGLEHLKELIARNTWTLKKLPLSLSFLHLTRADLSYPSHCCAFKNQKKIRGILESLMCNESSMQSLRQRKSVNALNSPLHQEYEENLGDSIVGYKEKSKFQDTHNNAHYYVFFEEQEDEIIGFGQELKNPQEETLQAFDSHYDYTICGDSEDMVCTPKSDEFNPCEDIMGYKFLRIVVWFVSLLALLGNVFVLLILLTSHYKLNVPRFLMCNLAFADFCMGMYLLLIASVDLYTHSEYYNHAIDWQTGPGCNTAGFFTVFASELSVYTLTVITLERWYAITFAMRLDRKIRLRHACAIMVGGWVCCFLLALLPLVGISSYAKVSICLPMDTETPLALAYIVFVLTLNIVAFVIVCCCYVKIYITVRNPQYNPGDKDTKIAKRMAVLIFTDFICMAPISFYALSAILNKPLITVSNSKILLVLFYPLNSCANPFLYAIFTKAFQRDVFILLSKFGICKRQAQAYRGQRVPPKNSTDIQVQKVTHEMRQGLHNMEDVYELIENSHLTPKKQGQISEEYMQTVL
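TSHR-expressing cells were treated with compounds, then stimulated with TSH at EC80 (4nM final) for 2 hours at 37 deg C. Cellular cAMP was measured by HTRF competition between lysate cAMP and cAMP-d2 for a cryptate-labelled anti-cAMP antibody.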
Numbers without * were called inactive; i = inactive; u = inconclusive; x = not tested or not shown; ! = not confirmed by another sample; [ ] = dose if it differs, or a comment. This is a sample that favours compounds with a hit; in the whole collection about 0.55% have one here. Unless noted, calls come from the whole dose curve; as a rule, active = well fitted curve in the direction sought with a large enough effect; inconclusive = small, poorly fitted or top-dose-only effect, or another doubt; inactive = no such curve, though single readings can be large; an effect the other way counts as inactive or inconclusive.

SMILES	RGS4 inhibitor	Glioma ERSR ind	TCR act	pAkt inh	LDHA block	TSHR antagonist
COc1ccc(CNC(=O)C(C)OC(=O)c2cccs2)cc1 (stereo not given)	6%	-3%	6%	i	-14	-101*
CN1CCc2cc(Cl)c(O)cc2[C@@H](c2ccccc2)C1	3µM*!	-3%	-2%	i	-3	-8
COc1ccc2cc(C(=O)OC(C)C(N)=O)c(C)nc2c1 (stereo not given)	x	x	x	x	-32*	x
CCCCOc1ccc(C(=O)C(CCC(CNC(C)(C)C)C(=O)c2ccc(OCCCC)cc2)CNC(C)(C)C)cc1 (stereo not given)	x	x	x	x	-1	x
Cc1ccccc1C(=O)NN(C)c1nc2ccccc2nc1C(F)(F)F	38%	0%	2%	i	1	1
O=C(Nc1ccc(Cl)cc1)Nc1ccc(Cl)c(Cl)c1	-2%	-2%	0%	i	-10	-74*
CC1CCN(C(=O)CSc2n[nH]c(-c3cc(Br)ccc3O)n2)CC1	x	x	x	x	-14	x
CCCOC(=O)c1ccc(OCC(O)CN2CCN(C(=O)c3ccccc3)CC2)cc1 (stereo not given)	14%	-2%	-5%	-128%*	-6	7
COc1ccc(C(=O)Nc2ccc3oc(-c4ccncc4)nc3c2)cc1Br	x	x	x	x	-33*	x
Cc1ccc(NC(=O)c2ccc(S(=O)(=O)N3CCCCC3)cc2)cc1	-18%	-5%	x	i	-15	-24
Cc1cn([C@H]2C[C@H](N[S+](=O)([O-])Cc3ccc(C(F)(F)F)cc3)[C@@H](CO)O2)c(=O)[nH]c1=O	x	x	x	x	-7	x
COCCCNc1nc2ccccc2nc1N(C)S(=O)(=O)c1ccc(C)cc1	x	x	x	x	19	x
CCC(=O)N1c2ccc(S(=O)(=O)CCC(=O)N3CCN(c4cc(C)ccc4C)CC3)cc2CC1C (stereo not given)	-17%	-1%	x	x	-7	x
Cc1cccc(CNCc2ccco2)c1	x	x	x	x	-8	x
COc1cc(Br)c(/C=C/C(=O)O)cc1OC	x	x	x	x	4	x
CC(C)NCCCOc1ccc(C(C)(C)c2ccccc2)cc1	6%	-5%	-1%	i	-32*	9
COc1ccc(-c2csc(NC(=O)c3ccccc3NS(=O)(=O)c3ccc(F)c(F)c3)n2)cc1	7%	5%	-2%	i	-6	-88*
CCCCCCCCCCCCCCCCOCC(COP(=O)([O-])OCC[N+](C)(C)C)OC (stereo not given)	u	-3%	x	x	x	x
Cc1cc([N+](=O)[O-])ccc1N	-26%	-1%	7%	i	0	23
O=C(Nc1ccccc1F)c1ccc2nc(N3C(=O)CCC3=O)sc2c1	7%	1%	-1%	-120%*	-4	-3
Cc1cc(C(F)(F)F)c2sc(N)nc2n1	-10%	9%	1%	i	-13	-13
COC(=O)c1sc2nc(C)cc(C)c2c1N	10%	4%	x	i	3	-4
CSC1=C(C#N)C(CC(C)C)C2=C(CCCC2=O)N1 (stereo not given)	-17%	-4%	0%	-118%*	-10	-25
CCN1C(C(=O)c2ccccc2)=C(Nc2ccccc2C)c2ccccc2S1(=O)=O	21%	-4%	1%[46.1 µM]	i	-4	-79*
Cc1ccn2c(Nc3ccc4c(c3)OCCO4)c(-c3ccsc3)nc2c1	x	x	x	x	4	x
SMILES	RGS4 inhibitor	Glioma ERSR ind	TCR act	pAkt inh	LDHA block	TSHR antagonist
C1CCC(NC(=NC2C3CC4CC(C3)CC2C4)N2CCOCC2)CC1 (stereo not given)	0.34µM*	-5%	x	x	x	x
CC1(C)CC(N2CCOCC2)=CC(=[N+]2CCOCC2)C1	-48%	0%	-3%	i	-10	-1
CN1CCN(C(=O)C2CCCN(S(=O)(=O)c3ccc(Cl)cc3)C2)CC1 (stereo not given)	7%	-5%	8%	i	-33*	-8
O=C(Cn1ncc2c([nH]c3ccccc32)c1=O)NCC1CCN(Cc2ccc(F)cc2)CC1	-19%	3%	-2%	i	-2	-138*
O=C1NC2=C(C(=O)CCC2)C(c2ccc3ncccc3c2)N1 (stereo not given)	-9%	-2%	0%	i	-4	-3
COc1ccc(Cn2nnnc2C(CC(C)C)N2CCN(c3ccccc3)CC2)cc1 (stereo not given)	-14%	-1%	-1%	i	1	-72*
CC1=C2C(CCS2(=O)=O)CC2(C1)C(=O)OC(C)(C)OC2=O (stereo not given)	1%	-4%	4%	-82%*	-2	-4
Cc1cccc(NC(=O)COc2ncnc3ccc(Br)cc23)c1C	x	x	x	x	-31*	x
N#CC1=C(N)OC2=C(C(=O)CCC2)C1C1C=CCCC1 (stereo not given)	u	-4%	18%	-110%*	-4	10
Cc1ccc(-n2c(SCC(=O)Nc3cc(C)on3)nc3ccccc3c2=O)cc1	-13%	-3%	-7%	-85%*	3	-1
O=C1C2=C(Nc3ccccc3SC2c2ccco2)c2ccccc21 (stereo not given)	-34%	-4%	-3%	-114%*	0	78
CCCCCCCCCCCCCCCCCCOC[C@H](COP(=O)([O-])OCC[N+](C)(C)C)OC	u	-12%	x	x	x	-81*
O=C(CSc1nnc2scc(-c3ccccc3)n12)NCc1ccc2c(c1)OCO2	18%	-3%	1%	i	-3	-4
COC(=O)CCC(NC(=O)c1cc(C)oc1C)C(=O)OC (stereo not given)	-5%	2%	-4%[46.1 µM]	-105%*	2	6
C=CCn1c(C)cc(C)c(C#N)c1=O	7%	-2%	1%	i	-16	58
CC(C)(C)C(=O)NC(=S)NNC(=O)C(c1ccccc1)c1ccccc1	-21%[11.4 µM]	22µM*	-2%	i	-3	-10
N#C/C(=C(/O)COC(=O)CCCNC(=O)c1ccc(Cl)cc1)c1nc2ccccc2[nH]1	0%	-1%	3%	-102%*	2	-15
Cc1cc(Nc2ccccc2)nc(Nc2ccc(NC(=O)c3ccc(Cl)cc3)cc2)n1	x	x	x	x	0	x
CCN(CC)S(=O)(=O)c1cc(C(=O)Nc2ccc(Cl)cn2)ccc1C	-12%	1%	-5%	-114%*	-1	-20
CCC(C)(C(=O)NC1CCCCC1)N(Cc1ccco1)C(=O)c1ccccn1 (stereo not given)	-11%	-3%	4%	-107%*	2	-4
CC[N+]1(C)CC2CCC(C)(C1)C2(C)C (stereo not given)	-14%	-3%	3%	i	-31*!	-5
O=C1CCCCC1c1cccc2ccccc12 (stereo not given)	16%	-2%	-4%[46.1 µM]	i	-10	-5
C=CCOc1ccc(CNn2cn[nH]c2=S)cc1OC	-16%	-2%	2%	i	-5	5
CCOc1cc(/C=C/c2ncc(C(=O)O)s2)cc(Br)c1OC	x	x	x	x	-8	x
CSc1ccc(/C=C/C(=O)c2cccc(Br)c2)cc1	x	x	x	x	11	x
COC(=O)c1cccc(NCc2ccc(C(F)(F)F)cc2)c1	x	x	x	x	7	x
CC(=O)c1c(NC(=O)C(C)C)nc(C)nc1-c1ccccc1	-5%	-4%	-1%	i	8	1

Screens deposited in PubChem by National Center for Advancing Translational Sciences (NCATS).
